Measured values reported in PubChem BioAssay (Tox21).
Values without a mark were called inactive. The source made the active and inactive calls. The call rests on the fitted dose curve; in most records, active means well fitted activation curve with a large enough effect in the repeat runs; inconclusive means weak or mixed curves; inactive means flat fitted curve, though single readings scatter.

Assay: A CellTox Green Cytotoxicity Assay to monitor cytotoxicity in HepG2 cells - 0 hour (AID 1224882); further: nearly all actives have a fitted effect of over 35% in size
Details: CellTox Green fluorescence; series mostly up to 76.8 µM; cytotoxicity: at the top concentration
Procedure, shortened: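 Read-out is fluorescence of a cyanine dye excluded from live cells that stains DNA of dead HepG2 cells, with signal proportional to cytotoxicity. Plates were read at 0, 8, 16, 24, 32 and 40 h after compound addition.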
On the % scale 0 is the no-effect control and ±100 the full control effect; potency means the concentration at half of the fitted maximal effect.

SMILES | cytotoxicity | Potency
CC(C)[C@H](C(=O)OC(C#N)c1cccc(Oc2ccccc2)c1)c1ccc(OC(F)F)cc1 (some centres not stated) | -2.2% | –
O=[N+]([O-])c1cc(Cl)ccc1Cl | -12.6% | –
SCc1ccco1 | 5.05% | –
C[C@@H]1O[C@@H](O[C@H]2C[C@@H](O)[C@]3(CO)[C@H]4[C@H](O)C[C@]5(C)[C@@H](C6=CC(=O)OC6)CC[C@]5(O)[C@@H]4CC[C@]3(O)C2)[C@H](O)[C@H](O)[C@H]1O | – | inactive
c1ccc2c(c1)OCC(C1=NCCN1)O2 (configuration not stated) | -0.329% [at 35.3 µM] | –
CC(C)CCCCCOC(=O)c1ccccc1C(=O)OCCCCCC(C)C | 1.06% | –
Cc1c(Cl)c(=O)oc2cc(OP(=O)(OCCCl)OCCCl)ccc12 | 2.5% [at 35.3 µM] | –
CN(C)[C@@H]1C(=O)C(C(N)=O)=C(O)[C@@]2(O)C(=O)C3=C(O)c4c(O)ccc(Cl)c4[C@@](C)(O)[C@H]3C[C@@H]12 | -4.74% | –
c1ccc(OCC2CO2)cc1 (configuration not stated) | -7.76% | –
Clc1ccc(CSC(Cn2ccnc2)c2ccc(Cl)cc2Cl)cc1 (configuration not stated) | -7.89% [at 35.3 µM] | –
Nc1ccc(Sc2ccc(N)cc2)cc1 | -1.74% | –
O=C(O)C1C2CCC(O2)C1C(=O)O (configuration not stated) | – | inactive
CC(C)(COCC1CO1)COCC1CO1 (configuration not stated) | -5.39% | –
COC12CC[C@@]3(C[C@@H]1C(C)(O)C(C)(C)C)[C@H]1Cc4ccc(O)c5c4[C@@]3(CCN1CC1CC1)[C@H]2O5 (some centres not stated) | 2.33% | –
CCCCCCCCCCCCCCCC[n+]1ccccc1 | – | inactive
O=C1NCN(c2ccccc2)C12CCN(CC1COc3ccccc3O1)CC2 (configuration not stated) | 18.3% [at 35.3 µM] | –
Nc1ccccc1C(=O)OC/C=C/c1ccccc1 | -1.03% | –
O=C(O)c1cc[c]([Hg][Cl])cc1 | 15.6% | –
S=C(SSC(=S)N1CCCCC1)N1CCCCC1 | -11.5% [at 35.3 µM] | –

SMILES | cytotoxicity | Potency
CCN | -0.218% | –
CC(C)(C)C(O)/C(=C\c1ccc(Cl)cc1Cl)n1cncn1 (configuration not stated) | -1.54% | –
CCCN(CCC)c1c([N+](=O)[O-])cc(S(N)(=O)=O)cc1[N+](=O)[O-] | -5.58% | –
O=c1oc2ccccc2c(O)c1Cc1c(O)c2ccccc2oc1=O | -0.902% [at 35.3 µM] | –
C[C@@H]1CC[C@@]2(OC1)O[C@H]1[C@@H](O)[C@H]3[C@@H]4CC[C@H]5C[C@@H](O[C@@H]6O[C@H](CO)[C@H](O[C@@H]7O[C@H](CO)[C@@H](O)[C@H](O[C@@H]8OC[C@@H](O)[C@H](O)[C@H]8O)[C@H]7O[C@@H]7O[C@H](CO)[C@@H](O)[C@H](O[C@@H]8O[C@H](CO)[C@@H](O)[C@H](O)[C@H]8O)[C@H]7O)[C@H](O)[C@H]6O)[C@H](O)C[C@]5(C)[C@H]4CC[C@]3(C)[C@H]1[C@@H]2C | 8.94% | –
CC(C)OC(=O)C(O)(c1ccc(Cl)cc1)c1ccc(Cl)cc1 | 2.19% | –
C=CC(=O)OCCCCOC(=O)C=C | 0.983% | –
COP(N)(=S)OC | 4.25% | –
COc1cccc2c1C(=O)c1c(O)c3c(c(O)c1C2=O)C[C@@](O)(C(=O)CO)CC3OC1CC(N2CCOC(OC)C2)C(O)C(C)O1 (some centres not stated) | 26% [at 35.3 µM] | –
Cn1cc(C2=C(c3cn(C4CCN(Cc5ccccn5)CC4)c4ccccc34)C(=O)NC2=O)c2ccccc21 | 13.7% [at 35.3 µM] | –
CCc1ccccc1C | -0.113% | –
CC(=O)[O-].CC(=O)[O-].O.O.[Cd+2] | -8.32% | –
O=[N+]([O-])c1ccc(Oc2ccc(C(F)(F)F)cc2[N+](=O)[O-])cc1 | 1.15% | –
C=CC(=O)OCC(COC(=O)C=C)(COC(=O)C=C)COC(=O)C=C | 0.349% | –
COc1cc(C=O)cc2c1[C@H](COC(N)=O)[C@]1(OC(C)=O)ON2C[C@H]2[C@@H]1N2C(C)=O | 4.81% | –
CC(C)Oc1cccc(NC(=O)c2ccccc2C(F)(F)F)c1 | – | 49 µM (active)
C[C@]12Cc3nonc3C[C@@H]1CC[C@@H]1[C@@H]2CC[C@@]2(C)[C@H]1CC[C@]2(C)O | 3.14% [at 35.3 µM] | –
CCOCn1c(-c2ccc(Cl)cc2)c(C#N)c(Br)c1C(F)(F)F | 0.346% | –
